Records with an inconclusive call do not appear. Calls of active or inactive are those of the source. Unless noted, the call rests on the fitted dose curve; in most records, active means well fitted curve in the direction sought with a large enough effect in the repeat runs; inconclusive means weak or mixed curves; inactive means flat fitted curve, though single readings scatter.
Key:
[1] = qHTS assay to test for compound auto fluorescence at 535 nm (green) in HEK293 cells (AID 720680)
[2] = qHTS assay to test for compound auto fluorescence at 535 nm (green) in HEK293 cell free culture (AID 720682)
Summary of the method: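 Steps: dispense DMEM/10% FBS into empty wells; pin in compound or DMSO; measure fluorescence at 485/535 nm. Values are fluorescein equivalents.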

[3] = qHTS assay to test for compound auto fluorescence at 590 nm (red) in HEK293 cell free culture (AID 720683)
Summary of the method: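 Cell-free wells of DMEM with 10% FBS received compound, and intrinsic fluorescence was read at excitation/emission 540/590 nm. Values expressed as equivalence to Rose Bengal sodium.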

[4] = qHTS assay to test for compound auto fluorescence at 590 nm (red) in HepG2 cell free culture (AID 720684)
Summary of the method: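 Rose Bengal sodium served as the reference for red signal. Test compounds were dispensed into serum-containing MEM (10% FBS) without cells, and plates were read at 540/590 nm.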

[5] = qHTS assay to test for compound auto fluorescence at 460 nm (blue) in HepG2 cell free culture (AID 720685)
Summary of the method: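 Cell-free plates of MEM plus 10% FBS received 23 nL compound or DMSO vehicle; blue-channel (405/460 nm) intensity scored against triamterene as reference fluorophore.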

[6] = qHTS assay to test for compound auto fluorescence at 535 nm (green) in HepG2 cell free culture (AID 720686)
[7] = qHTS assay to test for compound auto fluorescence at 460 nm (blue) in HepG2 cells (AID 720687)
Summary of the method: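 HepG2 cells in MEM with 10% FBS, attached overnight at 37 C, were exposed to compound or DMSO for 1 hr at 37 C, 5% CO2. Blue fluorescence was read at 405/460 nm, with triamterene as reference fluorophore.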

[8] = molecular target: Glucocorticoid receptor (Homo sapiens) (UniProt P04150); test: qHTS assay to identify small molecule agonists of the glucocorticoid receptor (GR) signaling pathway (AID 720691; active means well fitted activation curve with a large enough effect in the signal ratio in the repeat runs, not every such curve was filed as active; the % refers to the signal ratio)
Summary of the method: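 Steps: seed GR-bla HeLa cells, incubate 4 h at 37 C/5% CO2; pin-transfer DMSO-dissolved compounds; incubate 18 h at 37 C; add LiveBLAzer B/G FRET substrate; after 2 h at room temperature, measure fluorescence.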

[9] = molecular target: Glucocorticoid receptor (Homo sapiens) (UniProt P04150); test: qHTS assay to identify small molecule antagonists of the glucocorticoid receptor (GR) signaling pathway (AID 720692; active means well fitted inhibition curve with a large enough effect in the signal ratio in the repeat runs, not every such curve was filed as active; the % refers to the signal ratio)
Summary of the method: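 Antagonism was scored as loss of dexamethasone-driven (5 nM final) reporter signal in HeLa cells bearing a glucocorticoid response element–beta-lactamase construct, after 18 h compound exposure at 37 C and 2 h FRET substrate loading.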

Measured: Potency

Sequence of Glucocorticoid receptor (Homo sapiens) (P04150 whole entry, looked up): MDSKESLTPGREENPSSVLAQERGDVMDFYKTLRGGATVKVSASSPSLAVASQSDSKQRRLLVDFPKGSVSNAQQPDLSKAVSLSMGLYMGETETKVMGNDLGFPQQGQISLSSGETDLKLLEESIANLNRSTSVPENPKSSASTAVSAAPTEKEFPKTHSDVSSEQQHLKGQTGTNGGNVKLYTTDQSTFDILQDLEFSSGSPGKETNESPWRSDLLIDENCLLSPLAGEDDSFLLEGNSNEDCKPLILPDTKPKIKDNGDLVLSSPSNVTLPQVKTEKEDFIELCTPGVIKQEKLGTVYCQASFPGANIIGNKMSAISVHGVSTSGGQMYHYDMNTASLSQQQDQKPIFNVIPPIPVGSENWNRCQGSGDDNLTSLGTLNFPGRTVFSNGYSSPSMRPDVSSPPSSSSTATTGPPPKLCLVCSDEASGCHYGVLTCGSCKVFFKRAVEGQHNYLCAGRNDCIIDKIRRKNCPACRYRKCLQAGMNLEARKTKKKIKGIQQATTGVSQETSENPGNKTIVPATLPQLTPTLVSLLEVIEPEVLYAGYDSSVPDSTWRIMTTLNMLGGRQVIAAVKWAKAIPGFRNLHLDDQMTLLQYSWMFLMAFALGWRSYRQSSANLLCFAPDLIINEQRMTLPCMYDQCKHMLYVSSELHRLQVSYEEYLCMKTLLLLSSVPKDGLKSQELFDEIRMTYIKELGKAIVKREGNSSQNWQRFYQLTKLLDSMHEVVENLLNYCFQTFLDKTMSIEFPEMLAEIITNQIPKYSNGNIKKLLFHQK

Cc1cnc(NC(=O)C2=C(O)c3ccccc3S(=O)(=O)N2C)s1
inactive: all assays above

O=c1c(-c2ccc(O)cc2)coc2cc(O)cc(O)c12
not listed: [9]
inactive: all other assays above

Cc1cccc(Nc2cc(Cl)nc(SCC(=O)O)n2)c1C
inactive: all assays above

C/C=C/c1ccc(O)c(OC)c1
not listed: [8] | [9]
inactive: all other assays above

CC(=O)Oc1ccccc1C(=O)O
inactive: all assays above

C1CNCCN1
inactive: all assays above

CCCCC/C(C=O)=C\c1ccccc1
inactive: all assays above

NC(=O)N/N=C/c1ccc([N+](=O)[O-])o1
inactive: all assays above

CC(=O)c1ccc(S(=O)(=O)NC(=O)NC2CCCCC2)cc1
inactive: all assays above

N[C@@H](Cc1c[nH]c2ccccc12)C(=O)O
inactive: all assays above

CC(C)(C)CC(C)(C)c1ccc(O)c(-n2nc3ccccc3n2)c1
inactive: all assays above

COc1ccc(C(=O)c2ccccc2)c(O)c1
inactive: all assays above

Oc1cccc(O)c1
inactive: all assays above

CC(C)Cc1ccc(C(C)C(=O)O)cc1 (centres undefined)
inactive: all assays above

COC(=O)c1ccc(O)cc1
inactive: all assays above

O=c1cc[nH]c(=O)[nH]1
inactive: all assays above

c1ccc2[nH]c(-c3cscn3)nc2c1
inactive: all assays above

COc1ccc(O)cc1
inactive: all assays above

C=C(C)OC(C)=O
inactive: all assays above

COC1=CC(=O)C[C@@H](C)[C@]12Oc1c(Cl)c(OC)cc(OC)c1C2=O
inactive: all assays above

NC(=O)c1ccc([N+](=O)[O-])cc1Cl
inactive: all assays above

O=C(O)CN(CC(=O)O)CC(=O)O
inactive: all assays above

CCOC(=O)C(C)(C)Oc1ccc(Cl)cc1
inactive: all assays above

From PubChem BioAssay (Tox21)
